# Assay results taken from PubChem BioAssay.
# Unmarked numbers belong to inactive results. The list shows a part of the results. The source made the active and inactive calls.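 The calls were made as follows, unless noted: active = inhibition above the hit cutoff set in the earlier primary screen (cut at about 27% in these data); inactive = the rest.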
# Experiments:
# [1] = biological target: Glutathione S-transferase omega-1 (Homo sapiens) (UniProt P78417); assay: recombinant GSTO1 blockers, retest – biochemical, fluorescence polarization, triplicate, counter-screen for RBBP9 inhibitor project, confirmation (AID 2176;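 active = inhibition above the primary screen's cutoff, its mean inhibition plus 3 SD, cut at about 35% in these data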;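 also: loss of polarization as inhibitors block binding of rhodamine sulfonate ester activity probe; 0% = GSTO1 with DMSO and 100% = wells lacking GSTO1 enzyme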); conditions: recombinant GSTO1, probe fluorescence polarization; at 5.96 µM; active compounds read high
# Chain of Glutathione S-transferase omega-1 (Homo sapiens) (P78417 whole entry, looked up): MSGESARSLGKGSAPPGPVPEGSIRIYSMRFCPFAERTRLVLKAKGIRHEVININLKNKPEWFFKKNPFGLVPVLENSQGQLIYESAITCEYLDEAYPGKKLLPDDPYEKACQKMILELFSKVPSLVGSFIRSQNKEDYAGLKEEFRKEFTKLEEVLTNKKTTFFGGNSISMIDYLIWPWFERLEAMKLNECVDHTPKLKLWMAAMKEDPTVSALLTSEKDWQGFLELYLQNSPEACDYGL
# [2] = biological target: Protein phosphatase methylesterase 1 (Homo sapiens) (UniProt Q9Y570); assay: human PME-1 methylesterase inhibition confirmation – biochemical, fluorescence polarization, FP-Rh probe, triplicate (AID 2171); conditions: recombinant PME-1, FP-Rh probe fluorescence polarization; at 5.9 µM; active compounds read high;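 also: 0% = enzyme with DMSO and 100% = wells lacking PME-1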
# Chain of Protein phosphatase methylesterase 1 (Homo sapiens) (Q9Y570 whole entry, looked up): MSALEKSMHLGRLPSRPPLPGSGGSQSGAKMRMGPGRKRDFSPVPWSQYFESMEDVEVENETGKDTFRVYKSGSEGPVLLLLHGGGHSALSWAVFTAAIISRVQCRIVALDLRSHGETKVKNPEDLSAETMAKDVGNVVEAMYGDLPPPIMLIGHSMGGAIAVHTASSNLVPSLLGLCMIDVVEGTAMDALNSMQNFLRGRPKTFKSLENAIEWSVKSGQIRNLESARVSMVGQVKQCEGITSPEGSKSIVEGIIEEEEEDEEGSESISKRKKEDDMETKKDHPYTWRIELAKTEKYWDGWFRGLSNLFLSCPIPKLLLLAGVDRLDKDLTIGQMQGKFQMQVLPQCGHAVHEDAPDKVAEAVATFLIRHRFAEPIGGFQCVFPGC
# [3] = StAR promoter reporter inhibitors, counter-screen for LRH-1 inverse agonist project, cell-based, luminescence, high throughput (AID 651611; in the data active = inhibition above about 28%); conditions: StAR promoter luciferase reporter counterscreen, at 3.6 µM, active compounds read high
# [4] = biological target: Nuclear receptor subfamily 5 group A member 2 (Homo sapiens) (UniProt O00482); assay: NR5A2 activity suppression in reporter cells – cell-based, luminescence, confirmation (AID 651613; in the data active = inhibition above about 42%;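 also: HEK293T cells co-transfected with LRH-1 and StAR promoter luciferase reporter; 0% = vehicle wells and 100% = parental cells lacking receptor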); conditions: cell-based LRH-1 luciferase reporter, inverse agonism; at 3.6 µM; active compounds read high
# Chain of Nuclear receptor subfamily 5 group A member 2 (Homo sapiens) (O00482 whole entry, looked up): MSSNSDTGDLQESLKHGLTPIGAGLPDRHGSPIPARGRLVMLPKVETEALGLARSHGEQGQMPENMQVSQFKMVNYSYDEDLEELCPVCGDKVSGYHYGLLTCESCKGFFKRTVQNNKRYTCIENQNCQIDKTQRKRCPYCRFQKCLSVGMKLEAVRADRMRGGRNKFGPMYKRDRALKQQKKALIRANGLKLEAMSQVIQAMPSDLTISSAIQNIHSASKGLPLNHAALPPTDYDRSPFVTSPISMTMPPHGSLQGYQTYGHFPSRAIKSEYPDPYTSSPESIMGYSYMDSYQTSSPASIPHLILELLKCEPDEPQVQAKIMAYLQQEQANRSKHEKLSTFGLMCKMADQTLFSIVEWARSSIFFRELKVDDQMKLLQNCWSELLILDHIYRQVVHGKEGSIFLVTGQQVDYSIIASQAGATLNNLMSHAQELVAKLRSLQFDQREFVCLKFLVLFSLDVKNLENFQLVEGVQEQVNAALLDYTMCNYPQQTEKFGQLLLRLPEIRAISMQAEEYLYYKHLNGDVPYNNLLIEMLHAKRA
# [5] = biological target: Steroidogenic factor 1 (Homo sapiens) (UniProt Q13285); assay: inverse agonism at SF1 nuclear receptor – cell-based, luminescence, high throughput, counter-screen for LRH-1 inverse agonist project (AID 651614; in the data active = inhibition above about 44%;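 also: cells cotransfected with StAR promoter reporter and SF1 expression vector; 0% = vehicle on cells with receptor and 100% = vehicle on cells lacking receptor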); conditions: cell-based SF1 luciferase reporter, at 3.6 µM, active compounds read high
# Chain of Steroidogenic factor 1 (Homo sapiens) (Q13285 whole entry, looked up, the tested form may be a part): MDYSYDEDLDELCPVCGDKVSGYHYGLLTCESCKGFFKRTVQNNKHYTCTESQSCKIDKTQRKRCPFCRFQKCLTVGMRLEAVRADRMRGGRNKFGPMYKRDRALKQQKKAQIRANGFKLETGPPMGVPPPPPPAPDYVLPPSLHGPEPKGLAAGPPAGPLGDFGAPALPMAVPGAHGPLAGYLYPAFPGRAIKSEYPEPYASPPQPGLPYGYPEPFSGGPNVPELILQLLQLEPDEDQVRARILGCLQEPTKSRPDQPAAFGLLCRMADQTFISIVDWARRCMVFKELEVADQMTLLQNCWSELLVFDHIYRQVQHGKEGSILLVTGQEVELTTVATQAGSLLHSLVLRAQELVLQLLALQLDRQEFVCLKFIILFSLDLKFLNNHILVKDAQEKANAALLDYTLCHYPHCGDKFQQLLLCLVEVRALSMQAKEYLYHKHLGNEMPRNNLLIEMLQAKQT
# [6] = compounds suppressing VP16-driven luciferase signal – cell-based, luminescence, high throughput, counter-screen for LRH-1 inverse agonist project (AID 651615; in the data active = inhibition above about 33%); conditions: Gal4-VP16 luciferase reporter cells, at 3.6 µM, active compounds read high
# [7] = tested on: transactivating tegument protein VP16 (Human herpesvirus 1); assay: compounds suppressing VP16-driven luciferase signal – cell-based, luminescence, single concentration, counter-screen for SRC2 inhibitor project (AID 652007; in the data active = inhibition above about 36%); conditions: cell-based VP16 transactivation luciferase reporter, at 8.9 µM, active compounds read high
# [8] = biological target: Nuclear receptor coactivator 2 (Homo sapiens) (UniProt Q15596); assay: inhibition of GAL4-SRC2 driven luciferase expression – cell-based, luminescence, HEK293, triplicate, confirmation (AID 652008;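 active = mean inhibition above 46.5%, the solvent-only control mean plus 3 SD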;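 also: 0% = DMSO-treated cells and 100% = Gossypol at 36 µM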); conditions: HEK293 GAL4-SRC2 luciferase reporter, at 8.9 µM, active compounds read high
# Chain of Nuclear receptor coactivator 2 (Homo sapiens) (Q15596 whole entry, looked up, the tested form may be a part): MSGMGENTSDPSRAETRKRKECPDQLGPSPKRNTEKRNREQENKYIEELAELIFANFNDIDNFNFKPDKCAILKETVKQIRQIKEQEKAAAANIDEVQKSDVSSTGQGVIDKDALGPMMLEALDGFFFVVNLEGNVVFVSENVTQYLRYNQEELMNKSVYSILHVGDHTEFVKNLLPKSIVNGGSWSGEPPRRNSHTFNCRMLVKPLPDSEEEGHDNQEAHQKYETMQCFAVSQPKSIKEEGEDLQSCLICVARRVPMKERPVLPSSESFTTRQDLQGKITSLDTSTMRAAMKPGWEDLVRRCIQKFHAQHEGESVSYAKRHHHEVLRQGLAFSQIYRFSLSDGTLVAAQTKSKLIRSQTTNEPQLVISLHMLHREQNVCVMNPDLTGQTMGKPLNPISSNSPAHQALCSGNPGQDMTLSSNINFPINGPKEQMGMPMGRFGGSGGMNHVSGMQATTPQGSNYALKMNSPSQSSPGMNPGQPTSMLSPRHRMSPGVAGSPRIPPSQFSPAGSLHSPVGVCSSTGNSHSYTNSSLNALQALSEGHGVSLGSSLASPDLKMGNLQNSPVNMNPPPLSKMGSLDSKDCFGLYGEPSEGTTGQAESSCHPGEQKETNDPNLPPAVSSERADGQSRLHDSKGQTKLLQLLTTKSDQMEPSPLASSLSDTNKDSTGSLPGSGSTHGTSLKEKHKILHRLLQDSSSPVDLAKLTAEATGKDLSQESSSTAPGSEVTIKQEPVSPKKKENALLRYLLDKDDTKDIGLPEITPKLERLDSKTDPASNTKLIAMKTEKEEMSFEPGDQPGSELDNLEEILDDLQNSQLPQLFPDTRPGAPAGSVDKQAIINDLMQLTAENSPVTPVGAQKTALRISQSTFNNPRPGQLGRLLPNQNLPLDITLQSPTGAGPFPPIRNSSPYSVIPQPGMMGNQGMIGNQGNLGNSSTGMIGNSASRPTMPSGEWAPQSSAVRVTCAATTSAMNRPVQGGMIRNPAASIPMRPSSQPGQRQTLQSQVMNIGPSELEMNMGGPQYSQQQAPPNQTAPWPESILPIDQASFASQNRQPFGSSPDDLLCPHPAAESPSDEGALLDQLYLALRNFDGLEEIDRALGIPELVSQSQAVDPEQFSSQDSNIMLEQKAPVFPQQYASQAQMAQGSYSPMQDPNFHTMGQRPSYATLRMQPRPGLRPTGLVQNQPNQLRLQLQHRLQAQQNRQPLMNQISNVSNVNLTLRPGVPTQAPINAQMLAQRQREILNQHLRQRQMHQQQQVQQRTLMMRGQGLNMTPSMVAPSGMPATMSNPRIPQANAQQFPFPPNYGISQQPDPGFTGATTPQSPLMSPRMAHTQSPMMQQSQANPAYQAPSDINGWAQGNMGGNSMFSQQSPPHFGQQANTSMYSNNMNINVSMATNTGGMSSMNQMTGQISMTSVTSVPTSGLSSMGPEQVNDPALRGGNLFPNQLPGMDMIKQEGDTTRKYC
structure (smiles),measurement,setting,value
O=C(OCC(=O)N1CCCC1=O)c1cc(S(=O)(=O)N2CCOCC2)ccc1Cl,inhibition,[1],1.2%
COCCn1c(N)c(C(=O)NCC2CCCO2)c2nc3ccccc3nc21 (centres undefined),inhibition,[2],15.1%
same,inhibition,[3],26.9%
same,inhibition,[4],47.2% (active)
same,inhibition,[5],50.4% (active)
same,inhibition,[6],-14.9%
CCc1ccc(S(=O)(=O)/N=C2\C=C(Nc3ccc(O)cc3)C(=O)c3ccccc32)cc1,inhibition,[2],36.8% (active)
same,inhibition,[3],90.1% (active)
same,inhibition,[4],105% (active)
same,inhibition,[5],96% (active)
same,inhibition,[6],94.3% (active)
O=C1C(SCCO)=C(SCCO)C(=O)c2ccccc21,inhibition,[2],38.3% (active)
same,inhibition,[3],26.2%
same,inhibition,[4],76.3% (active)
same,inhibition,[5],74.8% (active)
same,inhibition,[6],46.1% (active)
O=c1c(/C=N/O)coc2ccc(Cl)cc12,inhibition,[1],4.5%
Cc1cc(C)c(S(=O)(=O)/N=C2/C=C(Sc3ncn[nH]3)C(=O)c3ccccc32)cc1C,inhibition,[2],17.7%
same,inhibition,[3],27.3%
same,inhibition,[4],77.8% (active)
same,inhibition,[5],72.5% (active)
same,inhibition,[6],39.7% (active)
CCC1(CC)Cc2ccccc2-c2nc(CCl)[nH]c(=O)c21,inhibition,[1],94% (active)
Cc1oc2c(c1C(=O)c1ccccc1)C(=O)C(=O)c1ccccc1-2,inhibition,[2],18.1%
same,inhibition,[7],-18.3%
same,inhibition,[8],99.5% (active)
COc1ccc2c(c1)[nH]c1c(N3CCN(Cc4ccc5c(c4)OCO5)CC3)ncnc12,inhibition,[2],14.8%
same,inhibition,[4],50.2% (active)
same,inhibition,[5],53.7% (active)
CN1CCN(c2ccc(NC(=O)c3ccc(-c4ccc(Br)cc4)o3)cc2)CC1,inhibition,[2],37.4% (active)
same,inhibition,[3],0.51%
same,inhibition,[4],52% (active)
same,inhibition,[5],50.9% (active)
same,inhibition,[6],13.1%
